Source: PubChem BioAssay (NCATS)
Inconclusive results are not listed. Where a call stands in place of a potency, no number is given. The source made the active and inactive calls. Unless noted, calls follow the shape of the dose curve; as a rule, active = well fitted curve in the direction sought with a large enough effect; inconclusive = small, poorly fitted or top-dose-only effect, or another doubt; inactive = no such curve, though single readings can be large; an effect the other way counts as inactive or inconclusive.

Columns and labels:
[1] = Validation of Assay for Modulators of Lamin A Splicing (AID 1459; active = well fitted curve in the direction sought with a large enough effect in the signal ratio; the % refers to the signal ratio;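 also: cells exposed to compound for two days before reading; ratio rise marks activators and ratio drop marks inhibitors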)
Method in brief: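 S3 HeLa stably expressing lamin A-EGFP splicing minigene and DsRed2, 600 cells/well in Opti-MEM with 2% FBS, treated 48 h at 37C; laser-scanning cytometry gives GFP/RFP total intensity ratio; ancitabine positive control, 0.5% DMSO vehicle.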

[2] = qHTS Assay for Lipid Storage Modulators (AID 1519; calls by dose curve); details: Drosophila S3 cells, BODIPY lipid droplet/cell ratio, laser cytometry, cells loaded with oleic acid
Method in brief: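 Cells seeded at 5,000 per well were treated with compounds over a concentration series and loaded with oleic acid (400 uM, as added). Lipid droplet fluorescence (488 nm excitation, 500-530 nm channel) was read by laser-scanning cytometry and normalized to 20 uM Triacsin C.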

[3] = biological target: DNA repair nuclease/redox regulator APEX1 (Homo sapiens) (UniProt P27695); test: qHTS Validation Assay for Inhibitors of the Human Apurinic/apyrimidinic Endonuclease 1 (APE1) (AID 1705;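 also: TAMRA fluorescence gain over two minutes as APE1 cuts a quenched THF abasic duplex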)
Chain of DNA repair nuclease/redox regulator APEX1 (Homo sapiens) (P27695 whole entry, looked up): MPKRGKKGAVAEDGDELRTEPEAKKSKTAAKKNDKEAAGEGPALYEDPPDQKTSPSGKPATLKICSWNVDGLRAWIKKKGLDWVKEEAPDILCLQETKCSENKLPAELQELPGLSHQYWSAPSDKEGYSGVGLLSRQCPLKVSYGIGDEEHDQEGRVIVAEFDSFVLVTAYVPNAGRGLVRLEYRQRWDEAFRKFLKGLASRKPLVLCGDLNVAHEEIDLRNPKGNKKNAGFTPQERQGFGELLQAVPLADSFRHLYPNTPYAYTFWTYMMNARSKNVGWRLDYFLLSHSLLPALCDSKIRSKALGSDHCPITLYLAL
Method in brief: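 Fluorogenic double-stranded THF abasic-site substrate (5'-TAMRA/3'-BHQ-2), 50 nM final. Enzyme preincubated with compound 15 min at room temperature, then substrate added. Kinetic fluorescence (ex 525/em 598 nm) read three times at 60 s intervals; activity taken as third-minus-first read difference.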

[4] = Counterscreen for APE1 Inhibitors: Fluorescent Dye Displacement Validation Assay (AID 1707)
Method in brief: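 Signal: ThO fluorescence (ex 480 nm/em 540 nm) on binding 50 nM dsDNA; displacement by test compound reduces it. Conditions: 250 nM dye, 50 mM Tris-HCl pH7.5, 2 mM MgCl2, 50mM NaCl, 0.01% Tween-20.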

[5] = biological target: Endonuclease 4 (Escherichia coli (strain K12)) (UniProt P0A6C1); test: Counterscreen for APE1 Inhibitors: qHTS Validation Assay for Inhibitors of Endonuclease IV (AID 1708)
Method in brief: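 Incision of a double-stranded 50 nM TAMRA/BHQ-2 abasic substrate was followed kinetically (525/598 nm, reads every 60 s) after 15 min enzyme–compound preincubation with 2 nM EndoIV in pH 7.5 Tris buffer with MgCl2, DTT and Tween-20; concentration-response format.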

[6] = qHTS for differential inhibitors of proliferation of Plasmodium falciparum line 7G8 (AID 1815);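 also: potency is read from the fitted curve at half-maximal effect; parasite growth measured after three days of incubation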
[7] = qHTS for differential inhibitors of proliferation of Plasmodium falciparum line GB4 (AID 1816); details: Potency: Plasmodium falciparum GB4 proliferation inhibition;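 also: potency is read from the fitted curve at half-maximal effect; parasite growth measured after 72 h incubation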
[8] = qHTS for differential inhibitors of proliferation of Plasmodium falciparum line 3D7 (AID 1876); also: potency is read from the fitted curve at half-maximal effect
[9] = qHTS for differential inhibitors of proliferation of Plasmodium falciparum line W2 (AID 1883); details: Potency: Plasmodium falciparum W2 proliferation inhibition;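 also: potency is read from the fitted curve at half-maximal effect; parasites grown with compound for 72 h before lysis and staining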
[10] = qHTS for differential inhibitors of proliferation of Plasmodium falciparum line HB3 (AID 1886); details: Potency: Plasmodium falciparum HB3 proliferation inhibition;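 also: potency is read from the fitted curve at half-maximal effect; parasites grown with compound for 72 h before SYBR Green readout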
[11] = qHTS Assay for Modulators of Human Peripheral Myelin Protein 22 (PMP22) Expression/Activity (AID 1967; active = well fitted curve in the direction sought with a large enough effect in the signal ratio; the % refers to the signal ratio)
Method in brief: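 Mouse MSC80 Schwann cells carrying Pmp22 promoter–green click beetle luciferase plus EF-alpha–red luciferase control, dosed 24 h at 37 °C. Dual-filter luminescence, overlap-corrected; %Activity from green/red ratio normalised to untreated cells, concentration-response curves fitted.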

[12] = biological target: Ferritin light chain (Equus caballus) (UniProt P02791); test: qHTS Validation Assay for Identification of Novel General Anesthetics (AID 2323)
Chain of Ferritin light chain (Equus caballus) (P02791 2-175 limits assumed): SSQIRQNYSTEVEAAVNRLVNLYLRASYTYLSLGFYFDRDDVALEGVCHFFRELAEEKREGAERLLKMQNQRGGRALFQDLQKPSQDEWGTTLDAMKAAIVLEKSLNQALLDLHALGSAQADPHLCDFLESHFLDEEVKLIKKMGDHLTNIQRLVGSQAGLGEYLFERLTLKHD
Method in brief: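 Horse-spleen apoferritin (10 uM) in PBS with 50% saturated 1-aminoanthracene; compounds pin-transferred, 10 min at room temperature. Fluorescence read at 380/535 nm, normalized to free 1-AMA and 1-AMA/apoferritin values; four-parameter Hill fit.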

[13] = biological target: ATP-dependent DNA helicase Q1 (Homo sapiens) (UniProt P46063); test: qHTS Validation Assay for Inhibitors of RecQ-Like Dna Helicase 1 (RECQ1) (AID 2353)
Method in brief: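 RECQ1T1 50 nM; forked duplex (20 bp + 30-nt ss tails) 200 nM, ATP 2 mM final; pH 8.0, 2 mM MgCl2, 2.5 ug/ml poly(dI-dC); 15 min compound preincubation; discontinuous kinetic read over 2 h at RT.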

[14] = Validation screen for inhibitors of Lassa infection (AID 463096; calls by dose curve)
[15] = Validation screen for small molecules that induce DNA re-replication in MCF 10A normal breast cells (AID 463097); also: nearly all actives have a fitted effect of over 60% in size
Method in brief: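 MCF 10A cells exposed to compound 48 hr at 37 C, 5% CO2, then Hoechst-stained 40 min. Laser-scanning imaging of nuclear DNA content (405 nm ex, 500-530 nm em); re-replication scored as rise in nuclei with elevated fluorescence intensity.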

[16] = biological target: M-phase phosphoprotein 8 (Homo sapiens) (UniProt Q99549); test: qHTS Validation Assay for Inhibitors for MPP8 Chromodomain Interactions with Methylated Histone Tails (AID 488949); also: top concentration of the series differs between compounds; nearly all actives have a fitted effect of over 55% in size
Chain of M-phase phosphoprotein 8 (Homo sapiens) (Q99549 whole entry, looked up): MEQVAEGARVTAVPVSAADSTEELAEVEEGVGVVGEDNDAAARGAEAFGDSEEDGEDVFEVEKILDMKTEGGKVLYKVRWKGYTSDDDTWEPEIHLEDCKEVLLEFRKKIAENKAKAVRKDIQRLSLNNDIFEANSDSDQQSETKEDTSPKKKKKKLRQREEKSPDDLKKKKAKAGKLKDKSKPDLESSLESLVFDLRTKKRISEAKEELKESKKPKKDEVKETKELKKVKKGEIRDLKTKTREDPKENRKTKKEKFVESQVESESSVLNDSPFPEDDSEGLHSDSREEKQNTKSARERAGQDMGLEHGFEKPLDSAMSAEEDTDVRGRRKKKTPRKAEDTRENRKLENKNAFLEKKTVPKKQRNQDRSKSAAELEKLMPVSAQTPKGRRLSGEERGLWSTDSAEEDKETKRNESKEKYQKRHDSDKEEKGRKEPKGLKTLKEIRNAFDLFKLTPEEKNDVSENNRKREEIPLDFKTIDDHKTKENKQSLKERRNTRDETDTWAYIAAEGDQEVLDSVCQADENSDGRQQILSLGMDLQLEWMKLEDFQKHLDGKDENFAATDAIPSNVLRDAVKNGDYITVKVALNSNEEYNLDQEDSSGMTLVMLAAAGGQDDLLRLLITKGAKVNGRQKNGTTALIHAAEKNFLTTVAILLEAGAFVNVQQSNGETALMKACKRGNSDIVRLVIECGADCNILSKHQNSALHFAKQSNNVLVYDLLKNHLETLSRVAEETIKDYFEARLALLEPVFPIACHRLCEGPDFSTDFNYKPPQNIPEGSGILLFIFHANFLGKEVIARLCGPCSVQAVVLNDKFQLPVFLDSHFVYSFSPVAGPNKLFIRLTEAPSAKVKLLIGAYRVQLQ
Method in brief: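 MPP8 (50 nM) was pre-bound to 50 nM biotinylated H3(1-18)K9me3 peptide in PBS pH 7.4 with 0.01% Tween-20. Compounds were then added for 30 min at room temperature, and complex disruption was read by AlphaScreen with streptavidin donor and nickel-chelate acceptor beads.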

[17] = biological target: Transient receptor potential cation channel subfamily V member 1 (Homo sapiens) (UniProt Q8NER1); test: HTS Assay for Compounds that Act as Enhancers of the Vanilloid Receptor 1 (AID 488979)
Method in brief: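 Calcium influx kinetics via Fluo-8 (480/520 nm) in TRPV1-expressing cells, 2000/well cultured overnight at 35.5C. Compound-alone read 3 min (agonist phase), followed by EC20 capsaicin challenge for 2 min (enhancer phase).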

[18] = biological target: Thyrotropin receptor (Homo sapiens) (UniProt P16473); test: qHTS Assay for Antagonists of the Thyroid Stimulating Hormone Receptor (AID 488980)
Method in brief: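 TSHR-transfected HEK293 cells (2000/well) in HEPES-buffered HBSS with 70 uM RO 20-1724 were stimulated with 4 nM TSH (EC80, final) in the presence of compound. cAMP was measured by HTRF competition after lysis and 30 min at RT.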

[19] = biological target: Thyrotropin-releasing hormone receptor (Homo sapiens) (UniProt P34981); test: qHTS for Small Molecule Agonists and Allosteric Enhancers of Human TRH Receptor: Validation Screen for Agonists (AID 493127;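 active = calcium activation more than 3 SD above the typical response in the agonist read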;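 also: intracellular calcium rise by fluo-8 fluorescence before TRH EC20 addition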); details: TRH receptor agonist cell assay; at 2 µM; stronger effect = higher value
Method in brief: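 Compounds are added by online pintool to dye-loaded TRHR cells while fluorescence is recorded every second. A rise in calcium signal during the agonist read marks activation; a later 10 nM TRH addition (EC20) serves the separate enhancer mode.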

[20] = biological target: Galactokinase (Homo sapiens) (UniProt P51570); test: qHTS Validation Assay for Inhibitors of Human Galactokinase (GALK) (AID 493189)
Method in brief: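 GALK (5 nM) with 35 uM ATP and 100 uM galactose in HEPES pH 8.0 with MgCl2, NaCl, DTT and BSA. Reaction ran 1 h at room temperature. Residual ATP read by Kinase-Glo Plus luminescence.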

[21] = biological target: Voltage-gated inwardly rectifying potassium channel KCNH2 (Homo sapiens) (UniProt Q12809); test: qHTS Assay for Small Molecule Inhibitors of the Human hERG Channel Activity (AID 588834);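 also: top concentration of the series differs between compounds; lower thallium flux fluorescence means stronger hERG block; nearly all actives have a fitted effect of over 50% in size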
Method in brief: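 Thallium serves as surrogate for K+ influx through BacMam-delivered hERG in U2OS cells. Compounds are added for about 10 minutes after dye loading; stimulation buffer then starts flux, monitored kinetically on FDSS.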

[22] = test system: Zika virus NS2B-NS3 protease; test: Primary screen GU AMC qHTS for Zika virus inhibitors (AID 1347154); also: nearly all actives have a fitted effect of over 70% in size
Method in brief: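 Fluorogenic AMC-substrate cleavage by noncovalent NS2B-NS3 protease complex (25 nM, pH 8.0 Tris buffer with Tween 20) followed for 15 minutes at room temperature (~20% conversion). Percent inhibition from ex340/em450 signal change, fitted by 4-parameter Hill equation.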

[23] = Primary qHTS for small molecule stabilizers of the endoplasmic reticulum resident proteome: Secreted ER Calcium Modulated Protein (SERCaMP) assay (AID 1508630)
Method in brief: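 The SH-SY5Y reporter protocol was run at 3 concentrations up to 38.3 uM (primary) or 11 concentrations (follow-up): 16 h compound, 100 nM thapsigargin for 4 h, then extracellular luciferase luminescence.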

[24] = biological target: Glucocorticoid receptor (Homo sapiens) (UniProt P04150); test: GR-GFP Redistribution (AID 450;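 active = compounds whose dose series gives a full or clear partial fitted curve of increased nuclear translocation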; also: potency is read from the fitted curve at half-maximal effect); details: U2OS GR-GFP nuclear translocation, laser cytometry, 2 h
Chain of Glucocorticoid receptor (Homo sapiens) (P04150 whole entry, looked up, the tested form may be a part): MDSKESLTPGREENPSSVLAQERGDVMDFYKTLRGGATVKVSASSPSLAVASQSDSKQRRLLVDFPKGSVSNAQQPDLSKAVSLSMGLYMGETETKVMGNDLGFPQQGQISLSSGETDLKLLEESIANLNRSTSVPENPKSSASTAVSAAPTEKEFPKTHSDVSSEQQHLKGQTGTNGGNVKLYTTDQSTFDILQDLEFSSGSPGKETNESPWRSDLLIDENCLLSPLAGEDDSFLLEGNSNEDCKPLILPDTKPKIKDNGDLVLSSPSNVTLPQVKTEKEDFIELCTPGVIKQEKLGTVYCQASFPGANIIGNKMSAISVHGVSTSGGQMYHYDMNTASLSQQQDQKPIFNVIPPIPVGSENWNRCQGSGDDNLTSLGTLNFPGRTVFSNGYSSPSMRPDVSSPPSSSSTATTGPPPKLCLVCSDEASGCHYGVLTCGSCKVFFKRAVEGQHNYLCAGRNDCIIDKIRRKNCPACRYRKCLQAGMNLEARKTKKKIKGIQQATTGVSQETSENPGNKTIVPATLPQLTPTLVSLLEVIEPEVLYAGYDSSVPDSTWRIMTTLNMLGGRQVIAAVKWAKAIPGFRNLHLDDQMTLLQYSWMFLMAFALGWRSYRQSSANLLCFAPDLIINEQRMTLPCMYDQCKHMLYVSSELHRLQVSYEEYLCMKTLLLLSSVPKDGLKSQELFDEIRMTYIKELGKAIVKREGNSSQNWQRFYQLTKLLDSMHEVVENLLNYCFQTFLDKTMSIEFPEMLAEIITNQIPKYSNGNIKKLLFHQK

[25] = biological target: Glucocorticoid receptor (Homo sapiens) (UniProt P04150); test: GR-EFC Redistribution (AID 451; calls by dose curve; also: potency is read from the fitted curve at half-maximal effect); details: CHO-K1 GR-EFC translocation, beta-gal luminescence, 2 h
Method in brief: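 Translocation of GR-ED fusion to nuclear EA restores b-gal, read by luminescence after 1 h room-temperature detection. Engineered CHO-K1 biosensor cells, 1,000/well, exposed 2 h at 37 C to titrations up to 46 uM final.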

[26] = biological target: DNA dC->dU-editing enzyme APOBEC-3G (Homo sapiens) (UniProt Q9HC16); test: qHTS for inhibitors of Vif-A3G interactions: Validation (AID 588379)
Chain of DNA dC->dU-editing enzyme APOBEC-3G (Homo sapiens) (Q9HC16 whole entry, looked up): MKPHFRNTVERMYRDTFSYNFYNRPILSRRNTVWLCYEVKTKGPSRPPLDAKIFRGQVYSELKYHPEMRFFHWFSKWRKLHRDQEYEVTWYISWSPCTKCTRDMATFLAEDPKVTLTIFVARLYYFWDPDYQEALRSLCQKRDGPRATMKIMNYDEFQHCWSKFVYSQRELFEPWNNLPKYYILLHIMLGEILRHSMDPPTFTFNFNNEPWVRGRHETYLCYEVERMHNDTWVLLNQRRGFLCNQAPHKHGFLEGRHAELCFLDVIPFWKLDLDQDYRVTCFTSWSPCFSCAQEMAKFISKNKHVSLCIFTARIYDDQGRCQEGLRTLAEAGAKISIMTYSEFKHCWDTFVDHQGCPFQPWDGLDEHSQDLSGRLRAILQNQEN
Method in brief: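 Yellow fluorescence (Ex 488, Em 500-530) of Vif-coexpressing HeLa A3G-eYFP cells, scanned by Acumen cytometer, reports blocked A3G degradation. Cells plated at 700/well overnight at 37 deg C before compound addition, then a further overnight compound incubation at 37 deg C.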

[27] = Confirmatory qHTS for small molecule stabilizers of the endoplasmic reticulum resident proteome: Secreted ER Calcium Modulated Protein (SERCaMP) assay (AID 1508628); also: potency is read from the fitted curve at half-maximal effect; nearly all actives have a fitted effect of over 40% in size
Method in brief: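 Reporter secretion upon ER calcium depletion (100 nM thapsigargin, 4 h, 37C) is measured as medium luminescence with coelenterazine, after 16 h compound pretreatment of SH-SY5Y-GLuc-SERCaMP cells; primary at three concentrations up to 38.3 uM, follow-up at 11 (up to 76.6 uM).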

[28] = biological target: Rap guanine nucleotide exchange factor 3 (Homo sapiens) (UniProt O95398); test: Confirmatory qHTS for antagonist of cAMP-regulated guanine nucleotide exchange factor 3 (EPAC1) (AID 1645880); also: nearly all actives have a fitted effect of over 55% in size
Chain of Rap guanine nucleotide exchange factor 3 (Homo sapiens) (O95398 whole entry, looked up): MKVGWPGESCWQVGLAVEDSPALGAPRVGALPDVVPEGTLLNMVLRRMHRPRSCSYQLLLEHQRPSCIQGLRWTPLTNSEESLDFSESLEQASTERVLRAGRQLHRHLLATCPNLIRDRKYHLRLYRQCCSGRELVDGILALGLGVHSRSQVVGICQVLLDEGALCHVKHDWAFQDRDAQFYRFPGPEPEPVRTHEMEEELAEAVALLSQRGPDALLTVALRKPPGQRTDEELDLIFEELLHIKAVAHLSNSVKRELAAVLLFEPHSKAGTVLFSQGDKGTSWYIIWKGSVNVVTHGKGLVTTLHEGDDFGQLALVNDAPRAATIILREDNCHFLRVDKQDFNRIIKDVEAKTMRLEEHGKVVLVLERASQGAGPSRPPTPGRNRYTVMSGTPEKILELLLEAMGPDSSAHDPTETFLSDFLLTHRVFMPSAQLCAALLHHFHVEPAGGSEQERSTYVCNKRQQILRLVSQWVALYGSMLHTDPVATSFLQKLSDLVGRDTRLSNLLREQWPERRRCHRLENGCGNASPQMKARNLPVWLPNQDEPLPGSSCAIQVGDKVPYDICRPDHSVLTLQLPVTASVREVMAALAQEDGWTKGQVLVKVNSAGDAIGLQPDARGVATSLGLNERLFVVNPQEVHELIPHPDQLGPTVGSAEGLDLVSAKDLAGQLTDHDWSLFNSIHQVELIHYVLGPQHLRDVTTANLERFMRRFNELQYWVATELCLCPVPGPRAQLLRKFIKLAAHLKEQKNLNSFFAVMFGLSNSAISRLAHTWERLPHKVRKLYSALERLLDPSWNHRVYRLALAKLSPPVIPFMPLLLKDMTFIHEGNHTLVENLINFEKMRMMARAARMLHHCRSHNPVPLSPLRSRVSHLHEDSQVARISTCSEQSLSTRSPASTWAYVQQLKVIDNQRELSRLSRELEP
Method in brief: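 Released BODIPY-GDP fluoresces less than Rap1-bound BODIPY-GDP; the signal is followed at 480/540 nm at 5-min intervals over 30 min, after 5 min at room temperature. Reactions contain 100 nM EPAC1, 250 nM RAP1B-BODIPY-GDP and 50 uM GDP; results are normalized to ATA and DMSO.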

[29] = biological target: Rap guanine nucleotide exchange factor 3 (Homo sapiens) (UniProt O95398); test: Confirmatory qHTS for agonist of cAMP-regulated guanine nucleotide exchange factor 3 (EPAC1) (AID 1645881);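 also: EPAC1 catalysed release of BODIPY-GDP from Rap1B seen as fluorescence loss; nearly all actives have a fitted effect of over 75% in size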
[30] = biological target: Rap guanine nucleotide exchange factor 4 (Homo sapiens) (UniProt Q8WZA2); test: Confirmatory qHTS for agonist of cAMP-regulated guanine nucleotide exchange factor 4 (EPAC2) (AID 1645884);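 also: nucleotide exchange releases bodipy-GDP from Rap1 and this lowers its fluorescence; nearly all actives have a fitted effect of over 65% in size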
Chain of Rap guanine nucleotide exchange factor 4 (Homo sapiens) (Q8WZA2 whole entry, looked up): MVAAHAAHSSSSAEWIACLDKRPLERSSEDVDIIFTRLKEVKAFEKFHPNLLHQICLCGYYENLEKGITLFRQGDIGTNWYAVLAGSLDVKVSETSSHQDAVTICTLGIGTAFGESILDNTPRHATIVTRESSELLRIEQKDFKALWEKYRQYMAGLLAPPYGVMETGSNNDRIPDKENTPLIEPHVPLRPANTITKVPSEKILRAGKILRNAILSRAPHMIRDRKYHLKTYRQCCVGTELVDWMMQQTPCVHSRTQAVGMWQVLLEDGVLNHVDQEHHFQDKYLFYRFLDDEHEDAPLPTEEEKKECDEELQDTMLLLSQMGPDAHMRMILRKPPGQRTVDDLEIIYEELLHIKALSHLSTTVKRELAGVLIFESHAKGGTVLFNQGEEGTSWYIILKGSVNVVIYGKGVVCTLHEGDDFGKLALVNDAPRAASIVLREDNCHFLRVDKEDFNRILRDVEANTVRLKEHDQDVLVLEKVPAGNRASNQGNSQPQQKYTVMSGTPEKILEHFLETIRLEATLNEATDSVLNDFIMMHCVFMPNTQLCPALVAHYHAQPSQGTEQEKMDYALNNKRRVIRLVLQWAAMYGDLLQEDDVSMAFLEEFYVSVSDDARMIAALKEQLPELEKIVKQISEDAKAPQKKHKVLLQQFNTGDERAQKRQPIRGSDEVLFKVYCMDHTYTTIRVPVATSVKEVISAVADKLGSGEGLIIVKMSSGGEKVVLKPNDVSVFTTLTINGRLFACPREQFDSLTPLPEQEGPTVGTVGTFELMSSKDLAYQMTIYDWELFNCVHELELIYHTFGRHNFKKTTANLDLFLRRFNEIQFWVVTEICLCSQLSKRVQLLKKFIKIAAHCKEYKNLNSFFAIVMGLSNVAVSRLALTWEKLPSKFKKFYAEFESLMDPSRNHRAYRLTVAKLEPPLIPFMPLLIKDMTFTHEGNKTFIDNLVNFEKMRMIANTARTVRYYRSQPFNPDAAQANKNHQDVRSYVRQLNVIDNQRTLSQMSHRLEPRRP

[31] = biological target: Cytochrome P450 1A2 (Homo sapiens) (UniProt P05177); test: p450-cyp1a2 (AID 410; calls by dose curve; also: potency is read from the fitted curve at half-maximal effect)
Method in brief: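 O-Demethylation of luciferin 6' methyl ether by human CYP1A2 is monitored as luciferase luminescence. Substrate sits at Km (100uM); enzyme is 20nM. Values are scaled to 57 uM furafylline as maximal inhibition.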

[32] = biological target: Mitogen-activated protein kinase 10 (Mus musculus) (UniProt Q61831); test: JNK3 AlphaScreen Assay (AID 530; active = well fitted curve in either direction with a large enough effect, not every such curve was filed as active;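 also: kinase came from lysate of stimulated human HepG2 cells; signal reports phosphorylation of biotinylated GST-cJun 1-79 at Ser73 with 10 µM ATP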)
Method in brief: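 qHTS titrations with 15 min compound pre-incubation before adding ATP (10 uM final). Read-out: AlphaScreen of Ser73-phosphorylated biotin-GST-cJun using HepG2 lysate JNK3 activated by IL-1β and TNFα.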

[33] = biological target: Cytochrome P450 2D6 (Homo sapiens) (UniProt P10635); test: qHTS Assay for Inhibitors and Substrates of Cytochrome P450 2D6 (AID 891); also: potency is read from the fitted curve at half-maximal effect; nearly all actives have a fitted effect of over 60% in size
Chain of Cytochrome P450 2D6 (Homo sapiens) (P10635 whole entry, looked up): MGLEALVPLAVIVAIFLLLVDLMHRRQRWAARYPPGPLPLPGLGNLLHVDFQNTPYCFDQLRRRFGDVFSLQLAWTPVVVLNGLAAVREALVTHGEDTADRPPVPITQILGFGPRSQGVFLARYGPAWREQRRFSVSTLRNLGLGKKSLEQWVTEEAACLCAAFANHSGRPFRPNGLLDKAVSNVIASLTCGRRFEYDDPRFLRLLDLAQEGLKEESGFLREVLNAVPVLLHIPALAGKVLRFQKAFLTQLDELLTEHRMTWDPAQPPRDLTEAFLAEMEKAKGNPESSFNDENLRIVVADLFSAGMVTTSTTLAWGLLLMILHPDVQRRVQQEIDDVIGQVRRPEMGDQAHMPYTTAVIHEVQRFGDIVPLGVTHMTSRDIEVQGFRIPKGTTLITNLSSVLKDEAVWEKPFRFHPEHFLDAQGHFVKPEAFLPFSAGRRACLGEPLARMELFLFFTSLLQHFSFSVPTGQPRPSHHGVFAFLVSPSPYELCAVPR
Method in brief: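 Luminescent read-out of luciferin formed by 5 nM human CYP2D6 demethylating 30 uM Luciferin-ME EGE (Km level) over 60 min at room temperature after NADPH regeneration addition. Data normalized to full inhibition by 1.43 uM quinidine.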

[34] = Cell Viability qHTS for small molecule stabilizers of the endoplasmic reticulum resident proteome (AID 1508629); details: cell viability counter-screen, 100 nM thapsigargin for final 4 h;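 also: human SH-SY5Y neuroblastoma cells carrying the GLuc-SERCaMP reporter; compound exposure about 46 h in total before the viability read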

Structure (SMILES): CC(O)C(C)OC(=O)[C@@H]1C[C@@H]2c3cccc4c3c(cn4C(C)C)C[C@H]2N(C)C1 (stereo not given in full)
- outcome [1]: inactive
- activity change, negative = inhibition ([2]; at 57.5 µM (top of the series)): 2.46% (inactive)
- max response ([2]; measured here: cell count channel max response): -4.58%
- max response ([2]; measured here: lipid channel max response): -0.261%
- Potency [3]: inactive
- Potency [4]: inactive
- outcome [5]: inactive
- Potency [6]: 11.2 µM (active)
- Potency [7]: 12.6 µM (active)
- Potency [8]: 12.6 µM (active)
- Potency [9]: 7.94 µM (active)
- Potency [10]: 14.1 µM (active)
- outcome [11]: inactive
- outcome [12]: inactive
- Potency [13]: inactive
- Potency [14]: inactive
- Potency [15]: inactive
- Potency [16]: inactive
- outcome [17]: inactive
- outcome [18]: inactive
- activation [19]: 4% (inactive)
- outcome [20]: inactive
- Potency [21]: inactive
- Potency [22]: inactive
- Potency [23]: inactive

Structure (SMILES): CC(C)(O)[C@H]1O[C@@H]2CC[C@]3(C)[C@@]4(C)c5[nH]c6ccccc6c5C[C@@H]4CC[C@]3(O)C2=CC1=O
- Potency [24]: 0.0676 nM (active)
- Potency [25]: > 46 µM (inactive)
- Potency [26]: inactive
- Potency [22]: inactive
- Potency [27]: 20 µM (active)
- Potency [28]: inactive
- outcome [29]: inactive
- outcome [30]: inactive

Structure (SMILES): C[C@@H](C(=O)OC1C[C@H]2CC[C@@H](C1)N2C)c1ccc(Br)cc1 (stereo not given in full)
- Potency [31]: 39.8 µM (active)
- Potency [25]: > 46 µM (inactive)
- outcome [32]: inactive
- Potency [33]: 3.98 µM (active)
- Potency [22]: inactive
- Potency [27]: 31.6 µM (active)
- max response [34]: -11% (inactive)
